# Experimental data as given in PubChem BioAssay (NCI).
# About 83,000 compounds went through this panel and 20% of them were active in at least one assay; those are over-represented in the sample as a whole.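 Single-concentration screen, 48 h exposure, 96-well plates. Endpoint: percent growth. Below 10 = active.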 Calls of active or inactive are those of the source.
# Tested on: BT-549 breast
# Experiment: NCI-60 one-dose screen, 48 h (100 = growth as untreated, 0 = no growth, -100 = all killed)
# Conditions: 10 µM
row,SMILES,growth
1,COc1cc(/C=C\c2cc(OC)c(OC)c(OC)c2)cc(NS(=O)(=O)c2ccc(Cl)cc2)c1OC,40.6% (inactive)
2,COc1ccc(/C=C2/CN(CCC#N)C/C(=C\c3ccc(OC)cc3)C2=O)cc1,5.02% (active)
3,c1ccc(CP(Cc2ccccc2)c2ccccc2)cc1,96.2% (inactive)
4,COc1ccc(-c2nc(-c3nc4cc(Cl)c(F)cc4[nH]3)c3ccccn23)cc1,91% (inactive)
5,Cc1nc2ccccc2c(N)c1-c1cc(C)c2c(C)nc3ccccc3c2n1,58.2% (inactive)
6,CC1(C)CCC(=NNC(N)=S)CC1,125% (inactive)
7,Nc1nc(Nc2ccccc2)n[nH]1,88.8% (inactive)
8,CCOC(=O)N1C/C(=C/c2ccc(OC)cc2)C(=O)/C(=C/c2ccc(OC)cc2)C1,-12.8% (active)
9,CC(=O)n1c(-c2ccc(Cl)c(Cl)c2)cn(-c2ccc(Cl)cc2)c1=O,0.373% (active)
10,N=C(N)c1ccc(-c2ccc(-c3ccco3)o2)cc1,80.2% (inactive)
11,COc1ccc(/C=C/C(C)=N/OCC(=O)O)cc1,98.6% (inactive)

# Tested on: MDA-MB-435 melanoma
# Experiment: as above
# Conditions: 10 µM
row,SMILES,growth
1,COc1ccc(-c2nc(-c3nc4ccc(Cl)cc4[nH]3)c3ccccn23)cc1,58.3% (inactive)
2,O=C(O)c1ccc(P(=O)(O)O)c([N+](=O)[O-])c1,96% (inactive)
3,COc1ccc2c(c1)N(CCO)C1=C(C(=O)OC1)C2c1ccc(OC)c(OC)c1 (stereo not given),-25.9% (active)
4,CC(=O)O[C@]1(C)CC[C@H]2[C@H](CNCCc3ccc(Cl)cc3)C(=O)O[C@@H]2C2=C(C)C(=O)C[C@H]21,88% (inactive)
5,COc1ccc(Cl)cc1-n1nnc(-c2nc3ccccc3[nH]2)c1N,88.6% (inactive)
6,O=C1/C(=C\c2ccc(F)cc2)CN(C(=O)c2ccccc2)C/C1=C\c1ccc(F)cc1,-39.4% (active)
7,CCC(=O)N1C/C(=C/c2ccc(Cl)cc2)C(=O)/C(=C/c2ccc(Cl)cc2)C1,-58.6% (active)
8,COc1cc(C2CC(c3ccc(Nc4ccnc5cc(Cl)ccc45)cc3)=NN2c2ccc(Cl)cc2)cc(OC)c1OC (stereo not given),8.05% (active)
9,COc1cc(NC(=O)CCSc2nc3ccc(C)cc3c(=O)n2Cc2ccccc2)cc(OC)c1OC,92.1% (inactive)
10,COc1cc(Nc2ncnc(Nc3ccc4c(n3)NC(=O)C(C)(C)O4)n2)cc(OC)c1OC,16.6% (inactive)
11,C[C@@H]1C=C2C(=O)O[C@@H]3CC[C@H](C1)[C@]23O,57.7% (inactive)
12,N#CCCN1C/C(=C/c2ccc(Cl)cc2)C(=O)/C(=C/c2ccc(Cl)cc2)C1,-66.5% (active)
13,Cc1[nH]nc2c1C(c1cnn(C)c1)C(C#N)=C(N)O2 (stereo not given),101% (inactive)
14,O=C(Nc1nc2ccc(F)cc2s1)c1cc(-c2ccc(F)cc2)n2nc(-c3ccccc3)cc2n1,62.7% (inactive)
15,COc1ccc(-c2nc(-c3nc4cc(Cl)c(Cl)cc4[nH]3)c3ccccn23)cc1,65.2% (inactive)
16,Cc1ccc(CC#N)cc1C,88.4% (inactive)
17,O=C1/C(=C\c2ccc(Cl)cc2)CN(C(=S)Nc2ccccc2)C/C1=C\c1ccc(Cl)cc1,-82.1% (active)
18,C#Cc1ccc(-n2c(/C=C/c3ccc4ccccc4n3)nc3ncccc3c2=O)cc1,-11.5% (active)
19,N#CCCN1C/C(=C/c2ccccc2)C(=O)/C(=C/c2ccccc2)C1,-30.9% (active)
20,CCC(=O)N1C/C(=C/c2ccc(OC)cc2)C(=O)/C(=C/c2ccc(OC)cc2)C1,-28.1% (active)

row,SMILES,growth
1,Cc1ccc(C)c(C(O)(c2cc(C)ccc2C)C2(O)CCCCC2)c1,105% (inactive)
2,O=C1/C(=C\c2ccc(F)cc2)CN(C(=O)c2ccc([N+](=O)[O-])cc2)C/C1=C\c1ccc(F)cc1,-30% (active)
3,CC(=O)OCc1cc(-c2nc3ccccc3[nH]c2=O)nn1-c1ccc(Cl)cc1,99.7% (inactive)
4,O=C1/C(=C\c2ccc(Cl)cc2)CN(C(=O)c2ccccc2)C/C1=C\c1ccc(Cl)cc1,-18.1% (active)
5,CC(C)(C)c1cc(Br)cc(C(C)(C)C)c1O,95.8% (inactive)
6,C#Cc1ccc(-n2c(/C=C/c3ccc(C(F)(F)F)cc3)nc3ncccc3c2=O)cc1,6.06% (active)
7,CC/C(=C(/c1ccc(OCCN(C)C)cc1)c1ccc(OC(=O)CCCCC(=O)c2c(C)[nH]c(/C=C3\N=C(c4ccc[nH]4)C=C3OC)c2C)cc1)c1ccccc1,61.4% (inactive)
8,CSc1nn(-c2ccccc2)c2ncnc(Oc3ccccc3)c12,102% (inactive)
9,COc1cc(/C=C\c2cc(OC)c(OC)c(OC)c2)cc(NS(=O)(=O)c2ccc(Cl)cc2)c1OC,-39.1% (active)
10,COc1ccc(/C=C2/CN(CCC#N)C/C(=C\c3ccc(OC)cc3)C2=O)cc1,-30% (active)
11,c1ccc(CP(Cc2ccccc2)c2ccccc2)cc1,75.5% (inactive)
12,COc1ccc(-c2nc(-c3nc4cc(Cl)c(F)cc4[nH]3)c3ccccn23)cc1,64.4% (inactive)
13,Cc1nc2ccccc2c(N)c1-c1cc(C)c2c(C)nc3ccccc3c2n1,69.4% (inactive)
14,CC1(C)CCC(=NNC(N)=S)CC1,111% (inactive)
15,Nc1nc(Nc2ccccc2)n[nH]1,99.2% (inactive)
16,CCOC(=O)N1C/C(=C/c2ccc(OC)cc2)C(=O)/C(=C/c2ccc(OC)cc2)C1,-33.4% (active)
17,CC(=O)n1c(-c2ccc(Cl)c(Cl)c2)cn(-c2ccc(Cl)cc2)c1=O,32% (inactive)
18,N=C(N)c1ccc(-c2ccc(-c3ccco3)o2)cc1,55.4% (inactive)
19,COc1ccc(/C=C/C(C)=N/OCC(=O)O)cc1,114% (inactive)
